Source: PubChem (National Center for Advancing Translational Sciences (NCATS))
HepG2 viability = qHTS for Inhibitors of TGF-b: Cytotox Counterscreen; HepG2 CAGA-GFP viability, ATP luminescence, 18 h; Potency, µM (doses to about 46.1 µM), for inactives: at the highest dose activity change, negative = cytotoxicity, most hits filed as cytotoxic; 410,000 compounds, 0.76% hits; AID 588856, 2011; note: potency is the fitted concentration of half-maximal effect
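CellTiter-Glo luminescence gave cytotoxicity after 18 hours at 37 degrees C. The cells were HepG2 CAGA-GFP in 1% FBS DMEM, stimulated with 500 pg/mL TGF-beta after compound addition. %Activity was normalised to no-cell wells (complete cell-killing) and DMSO (no toxicity), and curves were fitted and classified.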
IL1B secr inh = qHTS for Inhibitors of Inflammasome Signaling: IL-1-beta AlphaLISA Primary Screen; activity change, % at 57.5 µM; 360,000 compounds, 4.7% hits; THP-1 LPS/ATP IL-1B secretion, AlphaLISA, 16 h; hits give low values; in the data active = activity change below about -50%; inconclusive = mostly about -30% to -49%; note: % is set by controls: 0 for no effect and ±100 for the full control effect
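THP-1 cells pretreated 1 hr with compounds (up to 57.5 uM final), then stimulated with LPS (250 ng/mL final) plus ATP (1.25 mM final); secreted IL-1B measured by AlphaLISA after 16 hr, decreased signal indicating inhibition.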
TDP1 cell noCPT = qHTS for Inhibitors of human tyrosyl-DNA phosphodiesterase 1 (TDP1): qHTS in cells in absence of CPT | 420,000 compounds, 15% hits | AID 686978, 2013 | Potency, µM (highest dose often 46.2 µM), for inactives: at the highest dose activity change, negative = growth inhibition, actives largely listed as inhibitors | DT40 Tdp1-/- hTDP1 cells, no CPT, ATP luminescence, 48 h; note: potency is the fitted concentration of half-maximal effect; % is set by controls: 0 for no effect and ±100 for the full control effect; nearly all actives have a fitted effect of over 55% in size
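Growth kinetics read by CellTiter-Glo luminescence after ≥48 hr at 37 °C. Cells: DT40 Tdp1-/- stably carrying human TDP1, 400 per well, compound exposure in the absence of CPT (DMSO vehicle).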
TGFb inhibitor = qHTS for Inhibitors of TGF-b; HepG2 CAGA-GFP TGF-b/SMAD3 reporter, GFP fluorescence, 18 h; TGF-beta stimulated, 500 pg/mL final; Potency, µM (top dose mostly 46.1 µM), without a hit: at the highest dose activity, negative = inhibition, hits mostly inhibitors; 410,000 compounds, 1.2% hits; AID 588855, 2011; note: potency is the fitted concentration of half-maximal effect; % is set by controls: 0 for no effect and ±100 for the full control effect; nearly all actives have a fitted effect of over 65% in size
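HEPG2 CAGA-GFP cells (1000/well, DMEM with 1% FBS) were pre-incubated 2 h at 37 degrees C, given compound by pin tool, then stimulated with TGF-beta at 500 pg/mL final for 18 h before per-cell GFP fluorescence imaging.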
ASM inhibitor = Inhibitors of Secretory Acid Sphingomyelinase (S-ASM): qHTS | Sphingomyelin phosphodiesterase (Homo sapiens), P17405 | placental ASM, HMU-PC fluorogenic substrate, 60 min | Potency, µM (highest dose often 57.5 µM), for the others: at the top dose activity change, negative = inhibition, actives largely listed as inhibitors | 340,000 compounds, 0.006% hits | AID 504937, 2011; note: potency is the fitted concentration of half-maximal effect
Target sequence (P17405 47-631 limits assumed): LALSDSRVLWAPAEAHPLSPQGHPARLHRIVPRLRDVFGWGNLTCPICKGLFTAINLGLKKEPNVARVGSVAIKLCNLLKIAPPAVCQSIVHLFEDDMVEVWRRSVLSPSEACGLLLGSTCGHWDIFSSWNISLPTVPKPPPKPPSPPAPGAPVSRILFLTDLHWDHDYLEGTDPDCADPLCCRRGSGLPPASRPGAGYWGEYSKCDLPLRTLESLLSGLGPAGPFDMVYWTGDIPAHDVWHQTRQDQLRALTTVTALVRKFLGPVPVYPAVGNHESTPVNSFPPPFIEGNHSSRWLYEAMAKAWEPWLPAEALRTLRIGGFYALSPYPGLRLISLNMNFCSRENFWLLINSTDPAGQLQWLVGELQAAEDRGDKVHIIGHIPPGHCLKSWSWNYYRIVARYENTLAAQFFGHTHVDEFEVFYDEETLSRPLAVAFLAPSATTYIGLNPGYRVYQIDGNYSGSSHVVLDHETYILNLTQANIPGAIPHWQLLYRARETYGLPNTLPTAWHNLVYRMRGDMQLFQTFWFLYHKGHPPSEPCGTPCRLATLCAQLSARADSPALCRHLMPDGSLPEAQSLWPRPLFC
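Fluorescence read-out (Ex 386 nm, Em 447 nm) after stopping the reaction at pH 10. Enzyme: ASM from human placenta; substrate HMU-PC0, 9 uM final; 60 min, 37 °C. Compound preincubation 10 min, ambient temperature.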
DT40 TDP1 CPT = qHTS for Inhibitors of human tyrosyl-DNA phosphodiesterase 1 (TDP1): qHTS in cells in presence of CPT | AID 686979, 2013 | 420,000 compounds, 12% hits | Potency, µM (top dose mostly 46.2 µM), for inactives: at the highest dose activity change, negative = growth inhibition, usual class: inhibitors | chicken DT40 Tdp1-/-;hTDP1 cells + 20 nM CPT, ATP luminescence, 48 h; note: potency is the fitted concentration of half-maximal effect; % is set by controls: 0 for no effect and ±100 for the full control effect; nearly all actives have a fitted effect of over 55% in size
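Chicken DT40 Tdp1-/- cells stably complemented with human TDP1 were seeded at 400 cells/well in medium containing 20 nM camptothecin, exposed to pin-transferred compounds, and grown at 37 °C for at least 48 hr. Viability was read as ATP luminescence.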
Numbers without * were called inactive; i = inactive; ? = inconclusive; / = not tested or not shown; [ ] = another dose, or the depositor's remark. An excerpt weighted towards active compounds, which were near 19% of everything screened. Unless noted, calls come from the whole dose curve; as a rule, active = well fitted curve in the direction sought with a large enough effect; inconclusive = small, poorly fitted or top-dose-only effect, or another doubt; inactive = no such curve, though single readings can be large; an effect the other way counts as inactive or inconclusive.

SMILES	HepG2 viability	IL1B secr inh	TDP1 cell noCPT	TGFb inhibitor	ASM inhibitor	DT40 TDP1 CPT
CC(=O)c1cccc(NC(=O)c2cc3sc(Cl)cc3n2C)c1	-16%	/	?	7%	/	-27%
COc1ccc(Cl)cc1Cn1c(C)c(C(=O)NCc2cccc(C(F)(F)F)c2)sc1=O	0%	-59*	?	?	/	?
CCOc1cc(/C=C/C(=O)c2ccc(OC)c(CN3CCOCC3)c2)cc(Br)c1O	2%	-96*	?	20%	-10%	?
CCN(CC)C(=O)C1CCN(S(=O)(=O)c2ccc3c(c2)CCCN3C(=O)C2CCC2)CC1	-2%	43	?	-8%	4%	7.3µM*
Cc1cc(C)c2oc(=O)cc(CN3CCN(Cc4ccccc4)CC3)c2c1	-3%	5	?	-11%	-6%	18µM*
CN(C)Cc1ccccc1-c1nc(NCc2ccccc2)c2ccccc2n1	/	/	6.5µM*	/	/	16µM*
Cc1ccc(N2C(=O)N(CC(=O)Nc3ccccc3C(F)(F)F)C(=O)C2C)cc1 (stereo unspecified)	-1%	8	-10%	-9%	-2%	-7%
COc1ccc(Cc2nc3ccc(C(=O)NCC4COCCO4)cc3o2)cc1OC (stereo unspecified)	-12%	14	9%	-5%	-2%	-9%
Cc1ccc(C)c(NC(=O)CN(C)C(=O)c2ccc(S(=O)(=O)N3CCCCCC3)cc2)c1	-4%	-15	-2%	3%	-4%	-33%
CCN(CC)CC(=O)Nc1cccc(S(=O)(=O)N2CCCC2)c1	1%	5	?	-6%	4%	-26%
COc1ccc(-n2cc(CNCCN3CCOC3=O)c(-c3ccccc3Cl)n2)cc1	-10%	7	-16%	12%	4%	?
Cc1ccc(Cc2c(-c3ccccc3)nc3c(C)cc(Br)cn23)cc1	/	28	10µM*	/	/	?
COc1ccc(C2CC(c3ccc4ccccc4c3)=NN2C(=O)CNC2CCCCC2)cc1 (stereo unspecified)	13µM*	-51*	13µM*	?	-23%	15µM*
Cc1cc(=O)n2c3ccccc3n(CC(O)CN3CCN(CCO)CC3)c2c1C#N (stereo unspecified)	-15%	?	-25%	10%	6%	-2%
CCN1C(c2ccccc2)=C(c2ccccc2)S/C1=C\C=C1/SC(=S)N(C)C1=O	-11%	-17	9.2µM*	-9%	-5%	13µM*
COc1ccc(NS(=O)(=O)c2cccc(NC(=O)COc3ccc(OC)cc3)c2)cc1	8%	20	?	-6%	-3%	?
ClCc1csc(-c2ccc(Cl)cc2)n1	2%	?	15µM*	7%	-2%	13µM*
CCOC(=O)c1c(-c2ccc(F)cc2)csc1NC(=O)C1CCCO1 (stereo unspecified)	1%	0	?	-9%	-8%	-14%
CSc1ncccc1C(=O)NCCN1Cc2ccccc2OC(c2ccccc2F)C1 (stereo unspecified)	/	/	?	/	/	12%[9.04 µM]
Cc1ccc(CCNC(=O)CN2C(=O)COc3ccc(S(=O)(=O)N4CCCCCC4)cc32)cc1	-28%	/	16µM*	?	/	16µM*
Nc1c(N(CCC2=CCCCC2)C(=O)C2CC2)c(=O)[nH]c(=O)n1Cc1ccccc1	1%	11	-1%	4%	0%	-10%
